Not all results are given here.
aSyn 5UTR act: Activators via SNCA 5'UTR binding, MLPCN; alpha-synuclein 5'UTR reporter, activators screen; activity score, % (tested at 7.5 µM), hits read low; hit rate 7.1% among 300,000; in the data active = activity score below about -60%
* = called active by the depositor.

SMILES	aSyn 5UTR act
Cc1ccc(NC(=O)Cn2nnc3ccccc32)cc1	-176*
Cc1cc(NC(=O)C(=O)c2cn(C)c3ccccc23)no1	-72*
O=C(Nc1cccc(Cl)c1)Nc1ccc2nccnc2c1	-163*
O=C(Nc1cccc(O)c1)c1ccc(NC(=O)c2cccs2)cc1	-68*
CN(C)/C=N/c1ncc(C(=O)c2ccc(Cl)cc2)s1	-72*
COc1ccc2c(c1)CCC/C2=N\NC(=O)c1ccoc1C	-70*
[O-]/[N+](=C/c1ccc(F)cc1)c1ccc(Cl)cc1	-177*
Oc1ccc(-c2cnc3ccccc3n2)cc1	-72*
FC(F)Oc1ccccc1/C=N/n1cnc2ccccc21	-191*
CN(C)/C=C/C(=O)c1cnc(-c2ccc(Cl)cc2)s1	-90*
O=C(CNC(=O)c1ccc(F)cc1)c1ccc(Cl)cc1	-168*
CCCc1nc2oc3c(NCc4ccccn4)ncnc3c2c2c1COC(C)(C)C2	53
Cn1c(=O)c(C(=O)NCC2CCCO2)c(O)c2ccccc21 (stereo not given)	-67*
CCC1=Nc2cc(C(=O)NCc3ccco3)ccc2Sc2ccc(C)cc21	104
Cc1ccc(Nc2nc(N)nc(CSc3nccn3C)n2)c(C)c1	-101*
CC(=Nc1ccc(O)cc1)c1sc2ccccc2c1O	-187*
C=CCn1c(SCc2c(C)noc2C)nc2sc3c(c2c1=O)CCCCC3	65
c1ccc2[nH]c(NCc3ccc4c(c3)OCO4)nc2c1	-180*
OCCN1CCN(CC(O)COc2ccc(-c3ccccc3)cc2)CC1 (stereo not given)	-126*
Cc1cccc2nc3c(nc12)-c1ccccc1C3=O	-106*
Nc1nccc(-c2ccc(-n3cnc4ccccc43)cc2)n1	-63*
O=C(Nc1ccc(N2CCCCC2)cc1)c1cccnc1Cl	-128*
O=C1C(=C2SCCCS2)CC/C1=C\c1ccc(F)cc1	119
N#Cc1cccc(NC(=O)CSc2ccc3c4c(cccc24)C(=O)c2ccccc2-3)c1	-154*
CCOc1ccc(NC(=S)Nc2cccc3cnccc23)cc1	-89*
SMILES	aSyn 5UTR act
C=COC(=O)c1sc2nc(C)cc(C)c2c1N	-62*
COC(=O)/C(C#N)=C/c1c(N2CCN(c3ccccc3)CC2)nc2ccccn2c1=O	-65*
CCCCN1CCc2c([nH]c3c(C)cccc23)C1=O	-150*
Cc1ccc(C(=O)Cn2ncsc2=N)cc1	-164*
COc1ccc(O)c(C(=O)c2cnn(-c3ccccn3)c2)c1	-130*
CCCCNC(=O)Nc1nc2ccc(CC)cc2s1	-124*
Cc1csc(NC(=O)c2ccco2)n1	-72*
O=C(NC(=S)NCCO)c1sc2ccccc2c1Cl	-143*
N#CCCN1CCN(C(=S)c2ccc(-c3ccc(Cl)cc3)o2)CC1	-88*
CCC(=O)Nc1ccc(NC(=O)c2cccc(OC)c2)nc1	-171*
COc1ccc(Cl)c2c1[nH]c1nc(SCc3ccccn3)nnc12	-106*
Nc1nc(CSC(=S)N2CCOCC2)nc(Nc2ccc(F)cc2)n1	-70*
CCOC(=O)C1CCN(Cc2c(O)ccc3ccccc23)CC1	-108*
CN(CC(=O)Nc1ccccc1Cl)C(=O)COC(=O)c1nc(Cl)c(Cl)c(Cl)c1Cl	-129*
COc1cccc(/C=N/NC(=O)N/N=C/c2cccc(OC)c2O)c1O	53
O=C(O)c1ccc(/C=N/Nc2cccc(C(F)(F)F)c2)cc1	-137*
COc1ccccc1OCc1csc(NC(=O)c2ccco2)n1	-108*
C/C(=N\N=c1/sc2ccccc2n1C)c1ccccn1	-122*
c1ccc(CSc2ccc(-c3ccccn3)nn2)nc1	-62*
O=C(c1ccccc1)c1cnc(-c2ccccc2)s1	-99*
Cc1ccc(Nc2ncc3c(n2)CC(C)(C)CC3=O)cc1	-88*
O=c1c2ccccc2sc2ccc(Cl)cc12	-106*
O=C(CS(=O)(=O)c1c[nH]c2ccccc12)Nc1ccc2c(c1)OCCO2	-85*
CS(=O)(=O)c1nc(S(=O)(=O)c2ccc(Cl)cc2)c(N2CCOCC2)s1	-75*
COc1cc(/C=N/Nc2ccc(F)cc2F)cc(OC)c1O	-63*
SMILES	aSyn 5UTR act
COc1cccc(NC(=S)N/N=C2/CCCCc3ccccc32)c1	-178*
O=C(c1cc2c(s1)-c1ccccc1OC2)N1CCc2ccccc2C1	-89*
Cc1[nH]n(-c2ccccc2)c(=O)c1N=Nc1ccc(F)cc1	-81*
Cn1c(-c2ccc(Cl)nc2)nc2ccccc21	-65*
CCN(C)c1ccc(/C=N\n2nnnc2N)cc1	-115*
Cc1ccc(-c2csc(NC(=O)c3ccc(-c4ccccc4)cc3)n2)o1	-122*
CCOc1ccc(S(=O)(=O)N/N=C2/CC(c3ccccc3)Oc3ccccc32)cc1 (stereo not given)	-66*
O=C(N/N=C/c1c[nH]c2ccccc12)C1COc2ccccc2O1 (stereo not given)	76
Fc1ccc(-c2csc(N3CCC(c4ccccc4)C3)n2)cc1 (stereo not given)	-199*
COC(=O)c1c(NC(C)=O)sc(C(=O)Nc2ccccc2)c1C	-85*
COc1cccc(-c2nn(C)c3sc(C(=O)NCCCN(C)Cc4ccccc4)cc23)c1	-76*
O=C(NC1CCCC1)c1cc(-c2ccc(F)cc2)on1	-322*
CC1CCN(c2ccc(-c3ccc(NC(=O)C(F)(F)F)cc3)nn2)CC1	71
COc1cccc(NC(=O)c2oc3ccccc3c2NC(C)=O)c1	-121*
CC(=O)c1c(C)[nH]c(C(=O)NCCc2ccccc2)c1C	-102*
Cc1ccc(C2Nc3ccccc3-c3nc4ccccc4n32)o1 (stereo not given)	-104*
CC1(C)CC(=O)c2sc(NC(=O)C(C)(C)C)nc2C1	-184*
O=C(c1nn2c(C(F)(F)F)cc(-c3cccs3)nc2c1Br)N1CCCc2ccccc21	82
CC(C)(C)Cc1nnc(NC(=O)CSc2ccccc2)s1	-137*
CCOc1cc(/C=C\[N+](=O)[O-])ccc1OCC(=O)Nc1ccccc1C	-80*
C=CCOc1ccc2c(c1)C(=NO)c1cc(OCC=C)ccc1-2	-94*
Cc1cccc(C(=O)Nc2sc(-c3ccccc3)cc2C(=O)O)c1	-180*
N#C/C(=N\Nc1ccc(Br)cc1)C(=N)N1CCOCC1	-123*
O=[N+]([O-])c1ccccc1/C=N/Nc1nccnc1Cl	-184*
CCOc1ccc(C(=O)Nc2cccc(-c3ccc(N4CCOCC4)nn3)c2)cc1OCC	-69*
SMILES	aSyn 5UTR act
CCC(=O)c1ccc(-c2ccccc2)cc1	-89*
CCn1c(SCC(O)c2ccccc2)nnc1-c1ccccc1 (stereo not given)	-70*
COc1cccc(OC)c1C(=O)NNC(=O)c1cccc(COc2ccc3c(c2)CCC3)c1	-91*
COc1ccc(S(=O)(=O)Nc2ccc(O)c3ccccc23)cc1	-68*
Clc1ccc(Cn2ccc(C3CC3)n2)cc1	-95*
c1ccc(-c2ccc(-n3ccnc3)cc2)cc1	-81*
COc1ccc(OC)c(-c2cc(C(=O)Nc3c(C)nn(Cc4ccccc4Cl)c3C)no2)c1	58
O=C1CCC2S/C(=C/Nc3ccc(C(F)(F)F)cc3)C(=O)N12 (stereo not given)	99
CSc1nc2ncc(-c3ccsc3)c(N)n2n1	-62*
CCn1cnc2sc(C(=O)Oc3ccc(Br)cc3)c(C)c2c1=O	-77*
Cc1ccc(-c2nn3c(C)nnc3s2)cc1N	-79*
Cc1csc(C(C#N)C(=O)c2cc3ccccc3o2)n1 (stereo not given)	-145*
